Most compounds without a hit are left out; they make up all but 9.6% or so of the library.
USP17 block – inhibitors of human USP17 deubiquitinase | purified USP17, Ub-rhodamine cleavage fluorescence, 3 h | AID 1645855 | hit rate 6.5% among 47,000 | inhibition, % at 50 µM
USP30 block – human USP30 deubiquitinase inhibition. Q70CQ3. purified USP30, Ub-rhodamine cleavage fluorescence. inhibition, % at 25 µM. hit rate 5.3% among 47,000
Target sequence (Q70CQ3 whole entry, looked up): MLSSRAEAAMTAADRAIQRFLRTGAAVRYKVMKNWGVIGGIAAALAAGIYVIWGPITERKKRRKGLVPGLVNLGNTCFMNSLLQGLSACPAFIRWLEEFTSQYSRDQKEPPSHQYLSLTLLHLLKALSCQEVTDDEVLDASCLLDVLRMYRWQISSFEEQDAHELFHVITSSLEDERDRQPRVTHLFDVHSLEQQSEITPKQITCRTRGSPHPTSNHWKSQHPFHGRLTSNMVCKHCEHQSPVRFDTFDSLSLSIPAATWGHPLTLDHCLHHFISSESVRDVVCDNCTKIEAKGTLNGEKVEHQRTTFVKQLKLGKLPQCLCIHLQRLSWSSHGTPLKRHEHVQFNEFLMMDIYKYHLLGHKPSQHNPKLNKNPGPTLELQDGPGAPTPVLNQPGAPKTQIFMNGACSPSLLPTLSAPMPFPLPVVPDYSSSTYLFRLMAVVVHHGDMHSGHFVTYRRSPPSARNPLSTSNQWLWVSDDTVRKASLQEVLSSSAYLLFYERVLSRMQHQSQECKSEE
Large screens that a line does not name were inactive. Cut-off read from the data, not from the text of the source: active = inhibition above about 30%; inactive = the rest.

Cc1cccc(C)c1NC(=O)c1ccn(COc2ccccc2)n1	none
CN(C)c1nc2cc(C(=O)N3CCCC3)sc2n1-c1ccccc1	none
CCn1cc(S(=O)(=O)NCc2ccccc2)c2cccnc21	USP17 block 41
Cc1cccc(NC(=O)c2nn(C)c3ccccc3c2=O)c1	USP17 block 64.3, USP30 block 36.8
Cc1ccccc1N1C(=O)CN(S(C)(=O)=O)CC1(C)C(=O)NCc1ccc(F)cc1 (stereo not drawn)	none
O=C(CN1C(=O)c2ccccc2S1(=O)=O)Nc1c(F)cccc1F	none
C[C@@H]1C/C=C/C(=O)O[C@H](C)C[C@@H](O)[C@H](O)/C=C/C(=O)O1	none
COc1ccccc1-c1ccc(SCC(=O)Nc2ccc3c(c2)OCCO3)nn1	USP30 block 40
O=C(N[C@H]1[C@H](O)[C@H](O)C[C@@H]1C1CCCCC1)C1CC1	USP30 block 48.8
Cc1cc(Cl)c2c(c1)[C@]1(C(=O)N2)N2CCC[C@H]2[C@@H](C(=O)c2cc3ccccc3o2)[C@]12C(=O)Nc1ccccc12	USP17 block 63
COc1ccc(CCNC(=O)CSc2nnc(CNC(=O)COc3ccc(Cl)cc3)o2)cc1OC	USP17 block 46, USP30 block 34
COc1cc2c(cc1OC)CN(c1ncnc3sccc13)CC2	none (no result: USP30 block)
O=C(NCc1cnc(C2CCCCO2)nc1)c1n[nH]c2c1CCC2 (stereo not drawn)	none
O=C(Nc1ccccn1)c1noc2c1CCc1sccc1-2	USP17 block 36.5
Cc1cccc(S(=O)(=O)N2CCC(c3cc(N)on3)CC2)c1	none
CC(C)CN1C[C@@]23CN(C(=O)c4cnccn4)C[C@@H](C[C@@H]2S1(=O)=O)O3	none
CN1C(=O)COc2ccccc2CCCC[C@@H]2[C@H]1CCCN2S(=O)(=O)N1CCOCC1	USP30 block 30.6
COc1ccc2cc(CN(Cc3ccccc3)S(=O)(=O)c3cccc(C(F)(F)F)c3)c(=O)[nH]c2c1	none
CC1(C)Cc2c(c(-c3ccco3)nc3sc4c(NCc5ccccn5)ncnc4c23)CO1	USP17 block 38
O=C(Cn1nnc(-c2ccc(F)cc2)n1)NCCc1ccccc1	USP17 block 73.8
Nc1c(-c2ccccc2)c(COc2ccccc2)nn1-c1nc2ccccc2s1	none
CCOc1ccc(NC(=O)c2ccccc2N2C(=O)N3CCc4c([nH]c5ccccc45)[C@@]3(C)C2=O)cc1	none
Cn1c(C(=O)NCc2ccc(F)cc2)cc2sc(Cl)cc21	USP30 block 33.6
Cc1cc(Nc2cccc(C(=O)Nc3ccccc3)c2)n2nc(-c3cccnc3)nc2n1	none
Cc1cccc(Nc2cc(C)nc(C3CN(c4cnccn4)C3)n2)n1	none
Cc1ccc(CNC(=O)Cn2c(=O)n(C3CC3)c(=O)c3nscc32)cc1	none
COc1ccc(CCC(=O)Nc2ccc3c(c2)Sc2ncccc2C(=O)N3C)cc1	none
O=S(=O)(c1cccc2cccnc12)N1CCCC1c1ccc(F)cc1 (stereo not drawn)	none
CCc1ccc(NC(=O)CCNc2cc(C)nc3nc(-c4cccnc4)nn23)cc1	USP17 block 34
C[C@@H]1C(=O)O[C@H]2CC34[C@H]5C[C@@H](C(C)(C)C)C36[C@@H](OC(=O)[C@@H]6O)OC4(C(=O)O5)[C@]21O (stereo partly drawn)	USP30 block 41
O=C(Cn1cnc2c(c1=O)CCN(Cc1ccccc1)C2)Nc1ccccc1Cl	none
CC1(C)Oc2ccccc2[C@H]2OCC3(CCN(C(=O)C(C)(C)n4cncn4)CC3)C[C@@H]21	none
CC(=O)c1cccc(NC(=O)C(C)OC(=O)c2cc3ccccc3[nH]2)c1 (stereo not drawn)	USP17 block 60, USP30 block 45
Cc1ccc(S(=O)(=O)NCC(=O)OC(C(=O)Nc2cc(C)ccc2C)c2ccccc2)cc1 (stereo not drawn)	USP17 block 50.8, USP30 block 46.8
C=c1nc2c(c(=O)n1-c1cccc(Cl)c1)=C(O)c1ccccc1N2C	none
Cc1ccc(-c2nc(CNC(=O)Cc3ccccc3)no2)cc1	none
CCOc1ccccc1C(=O)Nc1cc2c3c(c1)CCN3C(=O)CC2	none
CCOC(=O)C1CCN(c2nc3ccccc3n2Cc2cccc(F)c2)CC1	none
Cc1ccccc1NC(=O)C(C)n1c(=O)cc(-c2ccccc2)c2c(C)nn(C)c21 (stereo not drawn)	USP17 block 74
Cc1cc2c(=O)n3c(nc2s1)CCN(Cc1nc[nH]c1C)CC3	none
Nc1ccc(F)c(NS(=O)(=O)c2ccccc2)c1	USP17 block 58
Cc1c(Cc2ccccc2)c(=O)oc2cc(OCc3nn[nH]n3)ccc12	USP17 block 36, USP30 block 38
O=C(Nc1ccccc1F)c1ccc2c(c1)CC(c1ccccc1)OC2=O (stereo not drawn)	none
COc1cc(NC(=O)Cn2c(=O)n(-c3ccc(CC(=O)NCc4ccco4)cc3)c(=O)c3ccccc32)cc(OC)c1	none
O=C(CN1CCCN(Cc2ccccc2)S1(=O)=O)Nc1ccc(F)cc1	USP30 block 33.0
CCOC(=O)c1noc2nc(C)n(CC(=O)Nc3cccc(C)n3)c(=O)c12	none
CC(CCc1ccccc1)NC(=O)c1cnn2c3c(cnc12)CCCC3 (stereo not drawn)	none
COc1ccc(C)cc1NC(=O)c1ccc(CN(c2ccc(C)c(C)c2)S(C)(=O)=O)cc1	none (no result: USP17 block)
O=C(O)c1ccc2c(c1)C1(CCCCC1)CN2C(=O)CNC(=O)c1cccnc1	none
COc1cccc(CN2CCCN(CC(=O)Nc3ccccc3)S2(=O)=O)c1	none
COc1cccc(NC(=O)C(=O)c2c(-c3ccccc3)cc3ccccn23)c1	none
O=C(N[C@H]1CCCc2ccccc21)c1cc(-c2ccco2)on1	USP17 block 46.7
CCOc1ccccc1NC(=O)CN1C(=O)C2CCCC2=Nc2ccccc21 (stereo not drawn)	none
COc1ccc(-c2noc(CC(=O)Nc3cccc(OC)c3)n2)cc1	none
O=C(NCc1ccc(F)cc1)c1noc2c1CCc1sccc1-2	none
CC(C)c1ccc(N(CC(=O)NC2CCCC2)C(=O)CCCC(=O)Nc2ccccn2)cc1	none
CCc1ccccc1NC(=O)Cn1c(SCc2ccc(F)cc2)nc2cccnc21	USP17 block 86.3, USP30 block 57.0
c1coc(-c2nc3ccccc3n2CCC2CCCCC2)c1	USP17 block 36
O=C1c2cccc(O)c2C(=O)c2c(O)cccc21	none
Cc1cc(Cl)ccc1NC(=O)CCS(=O)(=O)c1ccc2c(c1)OCC(=O)N2	USP17 block 33.5
COc1ccc(CCNC(=O)c2ccc3c(c2)N(Cc2ccc(F)cc2)C(=O)c2ccccc2S3=O)cc1OC (stereo not drawn)	none
O=C(CC(c1ccccc1)c1ccccc1)NCc1ccccc1F	none
Cc1cc(NC(=O)COc2ccc3oc4c(c3c2)CCCC4)n(-c2ccccc2)n1	USP17 block 73 (no result: USP30 block)
CCOc1ccc(-c2nc(-c3cccc(-c4ccnn4C)c3)no2)cc1	none
CCN1CCN(c2cc(C)nc3nc(CN4CCCCC4C)nn23)CC1 (stereo not drawn)	none
O=C(Nc1cc(=O)[nH]c2nc(Cc3ccccc3)nn12)c1ccc(F)cc1	none
Cc1ccc(C)c(NC(=O)Cn2cnc(S(=O)(=O)N3CCCC3)c2)c1	none
COc1ccc(Cl)cc1C(=O)Nc1ccc(S(=O)(=O)Nc2onc(C)c2C)cc1	none
Cn1cccc1C(=O)Nc1cnn(-c2ncc(N3CCCC3)cn2)c1	USP17 block 31.4
COc1ccc(NC(=O)c2ccc(-n3nnnc3SC)cc2)cc1Cl	none
Cn1c2ccccc2c(=O)c2c(=O)n(-c3ccccc3)c(-c3ccc(Cl)cc3)nc21	none
Cc1ccc(CSc2ccc3nnc(-c4cccnc4)n3n2)cc1	none (no result: USP30 block)

Bioassay records (PubChem BioAssay)
